Screening data (PubChem)
A selection: hits, their analogues and other compounds. The true share with any hit is near 21%.
Pf growth 96h – inhibits malaria parasite growth, 96 h. Potency, µM (series often up to 28.7 µM), for inactives: top-dose activity change, negative = inhibition, usual class: inhibitors. 320,000 compounds, 6.9% hits. P. falciparum luciferase reporter growth, 96 h; note: potency is the fitted concentration of half-maximal effect; % is set by controls: 0 for no effect and ±100 for the full control effect
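P. falciparum expressing integrated firefly luciferase, in erythrocytes at 2% hematocrit, 0.05% parasitemia, incubated with compounds 96 h at 37 C, 5% CO2. Growth inhibition read as loss of luminescence; two-generation exposure targets delayed-death apicoplast inhibitors.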
Cycloheximide cs – counter-screen hit for Shiga toxin inhibitors, cycloheximide; cell reporter, cycloheximide protein synthesis inhibition counterscreen; AID 2314; 300,000 compounds, 12% hits; max response, %; in the data active = max response mostly above about 13%, no sharp cut-off; inactive = mostly below about 14%; note: read at 38.3 µM for the half of the compounds with a filed dose; 0% is about no effect
AMA1 RON2 block – AMA1-RON2 (P. falciparum) interaction inhibition | 360,000 compounds, 0.2% hits | AlphaScreen AMA1-biotinylated RON2 peptide binding | Potency, µM (titrated, usually from 58.2 µM), for inactives: top-dose activity change, negative = inhibition, hits mostly inhibitors;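 note: potency is the fitted concentration of half-maximal effect; 0% = vehicle wells and -100% = peptide control; nearly all actives have a fitted effect of over 45% in size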
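AMA1 (3D7) with his tag at 25 nM final met compounds first, then biotinylated RON2 peptide at 25 nM; detection used donor plus acceptor beads, 10 µg/mL apiece, read by AlphaScreen after 30 min at room temperature.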
Pf growth 48h – P. falciparum growth inhibition at 48 hours (one generation); P. falciparum luciferase growth in erythrocytes, 48 h; AID 504832; Potency, µM (doses to about 28.7 µM), inactives show at the highest dose activity change, negative = inhibition, actives largely listed as inhibitors; 310,000 compounds, 5.9% hits; note: potency is the fitted concentration of half-maximal effect; % is set by controls: 0 for no effect and ±100 for the full control effect
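Compounds are pin-transferred into medium, infected erythrocytes (2% hematocrit, 0.1% parasitemia final) are added, and plates sit one parasite generation at 37 C in 5% CO2. Detection reagent is then added and luminescence measured.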
Shiga toxin inh – blocks Shiga toxin action in Vero cells; Vero cells, Shiga toxin protein synthesis inhibition reporter; inhibition, % at 38.7 µM; 290,000 compounds, 9.2% hits; AID 2315; in the data active = inhibition mostly above about 28%, no sharp cut-off; inactive = mostly below about 43%; note: 0% is about no effect
HCV inhibitor – HCV inhibition | Huh7.5.1 HCVcc-Cre infection, luciferase reporter, 44 h | Potency, µM (doses to about 41.8 µM), without a hit: at the top dose activity change, negative = inhibition, actives largely listed as inhibitors | 340,000 compounds, 3.4% hits | AID 651820; note: potency is the fitted concentration of half-maximal effect; % is set by controls: 0 for no effect and ±100 for the full control effect
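A cell-based infection assay in which seeded cells (1,000 per well) receive test compound after 4 h, are inoculated with HCVcc-Cre at approximately 0.5 moi, and are incubated 44 h before luminescence detection.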
The depositor's hits bear a star; i = inactive; ? = inconclusive; / = no result given; + = active, no number; ! = not confirmed by another sample; [ ] = another dose, or the depositor's remark. Unless noted, calls come from the whole dose curve; as a rule, active = well fitted curve in the direction sought with a large enough effect; inconclusive = small, poorly fitted or top-dose-only effect, or another doubt; inactive = no such curve, though single readings can be large; an effect the other way counts as inactive or inconclusive.

SMILES	Pf growth 96h	Cycloheximide cs	AMA1 RON2 block	Pf growth 48h	Shiga toxin inh	HCV inhibitor
O=C(Cn1cnc2c(cnn2-c2ccccc2Cl)c1=O)N1CCc2ccccc21	/	-3.2	-4.5%	?	-5.6	-20.0%
Cc1ccsc1/C=N/Nc1nc2ccccc2[nH]1	?	43.5*	76.0%	?	+	-27.3%
O=C(N/N=C/c1ccc([N+](=O)[O-])s1)c1ccccc1	-3.0%	20.1*	-2.2%	?	40.3	?
CC(C)(C)c1cc(N2CCOCC2)n2ncc(-c3ccccc3)c2n1	-19.6%	8.2	23.2%	/	12.3	?
Cn1nc(C(=O)NCc2ccc(F)cc2)cc1C(=O)NCc1ccc(F)cc1	?	/	5.3%	?	/	-26.8%
C/C(=N\NC(=O)c1ccccc1Cl)c1ccccn1	-4.9%	28.3*	-36.0%	1.65µM*	85.0*	?
COc1ccc(F)cc1-c1cc(C(=O)NC2CCCCC2)[nH]n1	/	/	0.9%	/	/	/
Cc1cc([N+](=O)[O-])ccc1NC(=O)Nc1ccc(F)cc1F	1.3%	-1.4	0.0%	?	-11.9	3.55µM*
Cc1ccc(S(=O)(=O)NCc2ccc(C(=O)N3CCN(c4ccc([N+](=O)[O-])cc4)CC3)cc2)cc1	-6.0%	-7.3	-8.0%	?	0.9	3.98µM*
COc1cc2c(cc1OC)C(c1cc(Br)c(OC)c(OC)c1)CC(=O)N2 (centres undefined)	?	1.7	1.0%	?	-6.0	-6.4%
Cc1cccc(S(=O)(=O)NC(=O)C2(C)CCN2C(=O)c2sccc2C)c1 (centres undefined)	/	/	-1.0%	/	/	/
Cc1ccc2oc(C(=O)N3CCCCCC3)c(C)c2c1	13.1µM*	70.6*	-12.6%	-20.2%	110.1*	-13.7%
COc1ccc(C(=O)Nc2ccc(C(=O)c3ccccc3)cc2)cc1	/	/	13.4%	/	/	?
COc1ccc(-n2cnnc2SCC(=O)Nc2cccnc2Cl)cc1	-2.8%	-0.8	-11.7%	-2.8%	-3.7	2.1%
O=C(Nc1nc2c(s1)CCc1ccccc1-2)c1cccs1	?	41.2*	12.8%	?	93.8*	?
COc1ccc2oc(=O)c(C(=O)N3CCN(c4ccccc4C)CC3)cc2c1	/	65.6*	25.0%	3.8%	131.6*	-8.2%
CCC(CC)c1nnc(NC(=O)c2cccc(S(=O)(=O)N3CCc4ccccc43)c2)s1	?	3.0	16.5%	14.7µM*	-4.9	17.0%
Cc1cc(C)n2nc(C(=O)OCC(=O)Nc3cc(S(=O)(=O)N4CCOCC4)ccc3Cl)nc2n1	/	/	-5.1%	/	/	29.6%
CCOC(=O)c1cc(C#N)c(SCC(=O)Nc2ccc(C(C)=O)cc2)[nH]c1=O	-1.8%	17.4*	3.7%	8.4%	46.9*	?
c1ccc2c(c1)OCC(C1=NCCN1)O2 (centres undefined)	4.78µM*!	-3.4	71.8%	?	-3.3	-0.3%[8.37 µM]
c1cnc2nc3c4ccccc4c4ccccc4c3nc2c1	/	/	-13.7%	/	/	2.82µM*
Cc1cc2nc3ccc(=[N+](C)C)cc-3sc2cc1N	0.0329µM*	35.6*	0.0%	0.037µM*	47.7*	3.16µM*
CCn1c(Cc2ccccc2)nnc1SCC(=O)N1CCCC1=O	96.0%	1.0	5.3%	-5.2%	-6.5	/
COc1ccc(C)cc1NC(=O)C(NC(=O)c1cc(OC)c(OC)c(OC)c1)C(C)C (centres undefined)	13.1µM*	-1.8	-4.6%	-34.9%	-5.3	?
O=C(Cc1ccccc1)N/N=C/c1ccc([N+](=O)[O-])s1	8.28µM*	34.8	-10.1%	7.38µM*	111.5*	11.2µM*
SMILES	Pf growth 96h	Cycloheximide cs	AMA1 RON2 block	Pf growth 48h	Shiga toxin inh	HCV inhibitor
Cc1ccc(C(=O)N(c2ccccc2)C2CC(C)N(C(=O)c3ccco3)c3ccccc32)cc1 (centres undefined)	/	17.7*	-5.1%	10.4µM*	31.4	11.2µM*
COc1cc([C@H]2c3c(cc(OC)c(O)c3OC)C[C@@H](CO)[C@@H]2CO[C@@H]2O[C@H](CO)[C@@H](O)[C@H](O)[C@H]2O)cc(OC)c1O	46.4%	/	-2.0%	11.3%	/	9.6%
CC(=O)Nc1ccn(C2CC3OCC(NC(=O)C(Cc4ccccc4)NC(=O)OC(C)(C)C)C3O2)c(=O)n1 (centres undefined)	/	15.3	/	/	-4.6	/
Clc1ccc(OCCCc2nc(-c3ccncc3)no2)c(Cl)c1	24.3%	16.0	16.8%	43.7%	15.6	-27.1%
CCc1c(C)nc(SCc2ccccn2)[nH]c1=O	44.5%	18.7	-10.6%	-1.7%	34.4	7.3%
CCOc1ccc(Nc2ccnc3cc(Cl)ccc23)cc1	5.5%	-3.1	4.0%	-16.8%	20.4	-28.1%
CC(=O)OC1C=C[C@@H](OC(C)=O)C1 (some centres undefined)	/	-1.8	/	/	22.7	/
Cc1ccccc1C(=O)Nc1ccccc1N1CCN(C(=O)c2ccccc2)CC1	17.8%	-3.0	-9.1%	11.7µM*	-7.1	-15.0%
CCOc1ccc(C(F)(F)F)cc1NC(C)=O	?	-4.9	11.6%	-2.7%	-8.6	?
Cc1cccc(-c2nnc(SCC(=O)C(C)(C)C)n2C)c1	1.4%	36.8*	-7.4%	?	73.2*	-4.1%
CCCCn1nnnc1C(c1cc2ccccc2o1)N(CCN(C)C)Cc1ccccc1 (centres undefined)	/	/	-11.8%	/	/	/
CC12CCC(C(=O)Nc3cccc(Cl)c3)(C(Br)C1=O)C2(C)C (centres undefined)	14.7µM*	-2.0	-6.0%	?	7.1	28.9%
COc1cc2[nH]c(-c3ccc(C)cc3)cc(=O)c2cc1OC	?	29.3*	24.4%	-25.5%	+!	-1.3%[8.37 µM]
CC(C)(CNC(=O)c1ccccc1F)CNC(=O)c1ccccc1F	/	/	-4.9%	/	/	15.5%
CN(CC(=O)Nc1cccc(Cl)c1)C1=NS(=O)(=O)c2ccccc21	/	/	-14.1%	/	/	-3.3%
NC(=O)c1nsc(C(=O)N(c2ccc3c(c2)OCCO3)C(C(=O)NCC2CCCO2)c2ccc(F)cc2)c1N (centres undefined)	-3.0%	28.5*	-23.2%	?	63.5*	?
O=C(CN(C(=O)c1csnn1)c1ccc(F)c(Cl)c1)NC1CCCCC1	0.4%	30.1*	-8.5%	16.7%	50.7	3.7%
Cc1c([N+](=O)[O-])cc(C(=O)Nc2ccc(Cc3ccncc3)cc2)cc1[N+](=O)[O-]	-3.6%	-2.5	-10.7%	13.1µM*	-9.3	?
Cc1cc(NC(=O)C2CCCC2)n(-c2nc3ccccc3[nH]2)n1	10.4µM*	8.9	45.5%	8.28µM*	12.8	4.8%
O=C(Nc1nccs1)c1ccccc1[N+](=O)[O-]	?	-1.9	-2.1%	31.7%	-14.9	4.4%
Cc1cccc(OC(C)C(=O)N2CCN(Cc3ccc4c(c3)OCO4)CC2)c1 (centres undefined)	16.2%	-3.0	-4.6%	-4.4%	-40.2	-0.9%
CC(=O)N1CCN(C(C)=O)c2ccccc21	/	/	3.7%	/	/	24.7%
COc1ccc(S(=O)(=O)Nc2ccc3c(c2)CC(=O)N([C@@H](C)CO)C[C@H](C)[C@@H](CN(C)S(=O)(=O)c2ccc(F)cc2)O3)cc1	/	/	0.0%	/	/	13.8%
